Screening results as filed in PubChem BioAssay.
Many of the other results were omitted from the sample, so hits are more common in it than they were.
HT1080 IDH1KD tx – toxicity to HT-1080 IDH1 knockdown cells (counter line); HT-1080 IDH1 knockdown viability, ATP luminescence, 48 h; Potency, µM (top dose mostly 46.1 µM), inactives show at the highest dose activity, negative = toxicity, most hits filed as cytotoxic; 360,000 tested, 2% active; AID 686971;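 note: potency is the fitted concentration of half-maximal effect; 0% = DMSO wells and -100% = cell-free medium wells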
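Cytotoxicity counter-line: IDH1KD HT-1080, 48 h, CellTiter-Glo. Curves classed by r2, magnitude and activity.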
TDP1 cell CPT – DT40-hTDP1 cell growth loss with CPT | 420,000 tested, 12% active | chicken DT40 Tdp1-/-;hTDP1 cells + 20 nM CPT, ATP luminescence, 48 h | Potency, µM (titrated, usually from 46.2 µM), inactives show top-dose activity change, negative = growth inhibition, actives largely listed as inhibitors; note: potency is the fitted concentration of half-maximal effect; nearly all actives have a fitted effect of over 55% in size
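Chicken DT40 Tdp1-/- cells stably complemented with human TDP1 were seeded at 400 cells/well in medium containing 20 nM camptothecin, exposed to pin-transferred compounds, and grown at 37 °C for at least 48 hr. Viability was read as ATP luminescence.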
DT40 TDP1 no CPT – qHTS for Inhibitors of human tyrosyl-DNA phosphodiesterase 1 (TDP1): qHTS in cells in absence of CPT. 420,000 tested, 15% active. DT40 Tdp1-/- hTDP1 cells, no CPT, ATP luminescence, 48 h. Potency, µM (series often up to 46.2 µM), inactives show top-dose activity change, negative = growth inhibition, actives largely listed as inhibitors; note: potency is the fitted concentration of half-maximal effect; nearly all actives have a fitted effect of over 55% in size
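Chicken DT40 Tdp1-/- cells stably complemented with human TDP1 were seeded at 400 cells/well with DMSO in place of 20 nM camptothecin. After compound pinning, cells grew at least 48 hr at 37 °C; viability read by CellTiter-Glo luminescence.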
IL1B secr inh – blocks inflammasome-driven IL-1 beta release; THP-1 LPS/ATP IL-1B secretion, AlphaLISA, 16 h; hits give low values; activity change, % at 57.5 µM; 360,000 tested, 4.7% active; AID 743279; in the data active = activity change below about -50%; inconclusive = mostly about -30% to -49%
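Secreted IL-1B measured by AlphaLISA bead assay after 16 h compound exposure of THP-1 cells; compounds (final up to 57.5 uM) added 1 h before LPS (250 ng/mL) and ATP (1.25 mM) stimulation; lower signal means less secretion.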
12-LOX inh – blocks human arachidonate 12S-lipoxygenase; P18054; purified 12hLO, xylenol orange hydroperoxide absorbance; Potency, µM (titrated, usually from 108 µM), without a hit: top-dose activity change, negative = inhibition, most hits filed as inhibitors; 580,000 tested, 1.1% active; note: potency is the fitted concentration of half-maximal effect
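Hydroperoxide product was detected by ferrous iron/xylenol orange as the 573 to 405 nm absorbance ratio. Arachidonic acid at 40 uM (final) was turned over for 30 min at room temperature by 150 nM human 12hLO, pH 7.0 Hepes buffer, after 15 min compound preincubation.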
HT1080-NT tox – kills 2HG-producing HT-1080-NT fibrosarcoma cells | 360,000 tested, 1.6% active | HT-1080-NT fibrosarcoma viability, CellTiter-Glo ATP luminescence, 48 h | AID 686970 | Potency, µM (titrated, usually from 46.1 µM), for the others: at the top dose activity, negative = less viability, hits mostly cytotoxic;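 note: NT is the 2HG producing partner of a matched IDH1 knockdown line; potency is the fitted concentration of half-maximal effect; 0% = DMSO-treated cells and -100% = media-only wells without cells; nearly all actives have a fitted effect of over 55% in size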
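A 48-hour cytotoxicity screen used HT-1080-NT cells plated 2 hours before compound delivery. ATP-based CellTiter-Glo luminescence measured viability, normalized to DMSO and no-cell controls.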
Active calls of the source: *; ? = inconclusive; / = not tested or not shown; [ ] = dose if it differs, or a comment. Unless noted, calls come from the whole dose curve; as a rule, active = well fitted curve in the direction sought with a large enough effect; inconclusive = small, poorly fitted or top-dose-only effect, or another doubt; inactive = no such curve, though single readings can be large; an effect the other way counts as inactive or inconclusive. Unless noted, % is set by controls: 0 for no effect and ±100 for the full control effect.

SMILES | HT1080 IDH1KD tx | TDP1 cell CPT | DT40 TDP1 no CPT | IL1B secr inh | 12-LOX inh | HT1080-NT tox
O=C(Nc1cccc(OCC(=O)N2CCOCC2)c1)c1cccc([N+](=O)[O-])c1 | 5.7% | 0.2% | -4.0% | 17.3 | -2.1% | 2.0%
COc1ccc(OS(=O)(=O)CCc2ccccc2)cc1 | / | / | / | / | 0.0% | /
CC(c1cccs1)N(C)CC1CCCCC1 (stereo not drawn) | / | / | / | / | 28.0%[176 µM] | /
Cc1cc(C)c(C)c(S(=O)(=O)NCc2ccc(C(=O)N3CCN(C)CC3)cc2)c1C | -14.8% | -29.1% | -11.1% | 18.0 | 0.0% | 2.8%
CCCNC(=O)c1cc(C2CCCCN2C(=O)c2cc(OC)c(C)c(OC)c2)on1 (stereo not drawn) | -1.6% | 20.6µM* | ? | 23.1 | 12.9% | 14.2%
CN(CC(=O)N1CCCC1)c1nc(-c2ccccc2)nc2ccccc12 | / | / | / | / | 12.7% | /
CCCc1nc2cc(C)c(Br)c(C)n2c1Cc1ccccc1OC | -29.1% | 25.9µM* | 14.6µM* | 19.9 | ? | ?
COc1ccc(-n2nc(C(=O)N3CCN(c4ccc(F)cc4)CC3)c3c4ccccc4n(C)c3c2=O)cc1 | / | 0.7% | 3.0% | / | -22.5% | /
O=C([C@H]1C[C@@H](F)CN1S(=O)(=O)c1ccc(Cl)cc1)N1CCOCC1 | / | / | / | / | 23.7% | /
NC(=O)c1sc2nccc(Nc3ccccc3)c2c1N | -13.1% | 10.3µM* | 20.6µM* | -11.6 | ? | -7.3%
Cc1ccc2oc(C(=O)N3CCCC3)cc(=O)c2c1 | / | / | / | / | -30.0% | /
CCOC(=O)[C@@H]1[C@H]2COc3ccc(Br)cc3[C@@H]2N2C(=O)N(c3cccc(F)c3)C(=O)[C@@]12C | -4.2% | 25.9µM* | 18.4µM* | 10.0 | -14.2% | -1.1%
Clc1ccc(-c2nc3cnccn3c2Nc2ccc3c(c2)OCO3)cc1 | -26.3% | ? | 20.6µM* | 64.1 | ? | -22.0%
CCOc1cccc(N2CCN(CCNC(=O)Nc3ccc(C)cc3)CC2)c1C | -2.7% | ? | ? | -68.0* | 9.3% | -4.6%
COc1cccc(C2c3c(oc4ccccc4c3=O)C(=O)N2CCCN2CCOCC2)c1OC (stereo not drawn) | 17.0% | 0.2% | 6.6% | 11.2 | 13.0% | -0.4%
O=C(Nc1cccc2cccnc12)C1(c2ccccc2)CCC1 | / | / | / | / | 25.3% | /
Cc1ccc(SC2=NS(=O)(=O)c3ccccc32)c(C)c1 | / | 1.41µM* | 1.26µM* | / | / | /
COc1ccc(C2(C(=O)N[C@@H]3CN(c4ncccn4)C[C@H]3CN(C)C)CC2)cc1 | / | / | / | / | 93.6% | /
CCOC(=O)c1c(NC(=O)COC(=O)CCOc2ccccc2C)sc(C(=O)NC)c1C | -3.1% | 23.1µM* | ? | -2.5 | -1.1% | -2.7%
CCCCn1c(C2CCCCC2)nc2cc3[nH]c(=O)c(C(C)C)nc3cc21 | -2.5% | ? | ? | 23.6 | 4.0% | -4.4%
Cc1ccccc1-n1c(SCc2csc(Nc3ccccc3)n2)nnc1-c1cccnc1 | -11.1% | 11.6µM* | 13µM* | -23.4 | -12.8% | 0.4%
Cc1c(Cc2ccccc2)c(=O)oc2cc(O)ccc12 | ? | -27.2% | 6.5% | -3.3 | 3.2% | -16.8%
COc1ccc(-c2oc3c(OC)c(OC)c(OC)c(O)c3c(=O)c2OC)cc1OC | -12.3% | ? | 20.6µM* | 33.9 | 33.2% | -10.2%
CCN(CC)CC(=O)c1c(C)n(C)c2ccc(OC)cc12 | / | 4.5% | 3.0% | / | 7.94µM* | /
